{"source": "PubChem BioAssay (NCI)", "note": "The panel holds about 83,000 compounds, 20% with a hit somewhere; the sample as a whole holds those more often.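 Single-dose data. Exposure time 48 hours. Values below 10 considered active.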 Activity calls are given as the source filed them.", "data": [{"test_system": "OVCAR-8 ovarian", "test": "NCI-60 one-dose screen, 48 h (100 = growth as untreated, 0 = no growth, -100 = all killed)", "settings": "10 µM unless noted", "procedure": "Growth inhibition of the OVCAR-8 human tumor cell line is measured as a screen for anti-cancer activity. Cells are grown in 96 well plates and exposed to the test compound for 48 hours. Compounds are tested at a single concentration, which is 10^-5 M for most compounds. The reported endpoint is percent growth (GI% or GIPRCNT), where numbers from 0 - 100% represent growth inhibition, and numbers from -100% - 0 represent cell death. For example, a value of 40 represents 60% growth inhibition. A value of 0 means no net growth occurred over the course of the experiment. A value of -40 indicates 40% of cells at the beginning of the experiment died by the end of the experiment. A value of -100 means all cells are dead at the end of the experiment.\nNCI-60 Human Tumor Cell Lines Screen was performed using the standard one-dose NCI protocol, which is described in more detail at https://dtp.cancer.gov/discovery_development/nci-60/default.htm.\nCompounds with GIPRCNT values below 10 were considered active. Activity score was based on GIPRCNT using the following formula: […]\nScore is 0 for GIPRCNT values of 100 or above, 50 for GIPRCNT values of 0, and 100 for GIPRCNT values of -100.", "values": [{"smiles": "Cc1cc(Nc2ccc(F)cc2)nc(N2CCN(c3ccnc4cc(Cl)ccc34)CC2)n1", "growth": "31.9% (inactive)"}, {"smiles": "Nc1ccccc1NC(=O)c1ccc(CN2CCC/C(=C\\c3ccccn3)C2=O)cc1", "growth": "26.4% (inactive)"}, {"smiles": "O=c1[nH]c(=S)[nH]c2nc[nH]c12", "growth": "95.2% (inactive)"}, {"smiles": "NS(=O)(=O)c1ccc(CCNC(=O)/C=C/c2ccc(Cl)cc2)cc1", "growth": "95.1% (inactive)"}, {"smiles": "N#CC1=C(N)Oc2c(c(N)nn2-c2ccccc2)C1c1ccc(Cl)cc1Cl", "note": "(stereo not given)", "growth": "96.9% (inactive)"}, {"smiles": "COc1ccccc1CNc1nc(N)nc2[nH]c3ccc(O)cc3c12", "growth": "53.7% (inactive)"}, {"smiles": "Cc1ccc(S(=O)(=O)Nc2ccc(-c3cc(-c4cccc(F)c4)c(C#N)c(=O)[nH]3)cc2)cc1", "growth": "80.1% (inactive)"}, {"smiles": "O=C(NO)c1ccc(Cn2c(=O)n(CCc3ccc(O)cc3)c(=O)c3ccccc32)cc1", "growth": "36.2% (inactive)"}, {"smiles": "CC1(C)NCCC[C@]2(C)[C@H]3CC[C@@H]4[C@H]5[C@H](C(=O)/C=C/c6ccccn6)CC[C@]5(CO)CC[C@@]4(C)[C@]3(C)CC[C@@H]12", "growth": "47.6% (inactive)"}, {"smiles": "Cc1ccsc1-c1ccc2c(c1)COC2(CCCN(C)C)c1ccc(F)cc1", "note": "(stereo not given)", "growth": "71.9% (inactive)"}, {"smiles": "C/C(=N\\Nc1cc(C)c2ccccc2n1)c1ccccn1", "growth": "-23.3% (active)"}, {"smiles": "CCCCC[C@H]1CC=C2C(=O)C=C[C@@H]2CC=CCCCC(=O)O[C@@H](CCCCC)CC=C2C(=O)C=C[C@@H]2CC=CCCCC(=O)O[C@@H](CCCCC)CC=C2C(=O)C=C[C@@H]2CC=CCCCC(=O)O1", "growth": "12.2% [8.75 µM] (inactive)"}, {"smiles": "O=c1[nH]ncc(Br)c1Br", "growth": "7.24% (active)"}, {"smiles": "N#CC1=C(N)Oc2c(sc3c(F)cccc23)C1c1ccc(Cl)cc1", "note": "(stereo not given)", "growth": "42.8% (inactive)"}, {"smiles": "Nc1c(C(=O)Nc2cccc(Cl)c2)sc2ncc(Cl)cc12", "growth": "81.9% (inactive)"}, {"smiles": "COc1ccc(-n2c(/C=C/c3ccc(O)c(OC)c3)cc(/C=C/c3ccc(O)c(OC)c3)nc2=O)cc1", "growth": "66% (inactive)"}, {"smiles": "CC1(C)CC[C@]2(CO)CC[C@]3(C)C(=CC[C@@H]4[C@@]5(C)CC[C@H](NCO)C(C)(C)[C@@H]5CC[C@]43C)[C@@H]2C1", "growth": "-35.6% (active)"}, {"smiles": "COc1cnc2c(c1)C(=O)c1c-2n(CCCNC(C)C)c(=O)c2cc([N+](=O)[O-])ccc12", "growth": "-47.6% (active)"}, {"smiles": "COc1ccc2c(c1)c1nc3cc(C)c(C)cc3nc1n2CCN(C)C", "growth": "6.83% (active)"}, {"smiles": "[B-][N+](CC)(CC)c1ccccc1", "growth": "112% (inactive)"}, {"smiles": "Fc1ccc2c(c1)c(-c1nc(-c3c[nH]c4ncccc34)cs1)cn2CCCN1CCCCC1", "growth": "76.9% (inactive)"}, {"smiles": "O=C(N/N=C/c1ccccc1SSc1ccccc1/C=N/NC(=O)c1ccccc1)c1ccccc1", "growth": "24.9% (inactive)"}, {"smiles": "COc1cnc2c(c1)C(=O)c1c-2n(CCCNC2=NCCS2)c(=O)c2cc([N+](=O)[O-])ccc12", "growth": "-6.2% (active)"}, {"smiles": "CCNCCCn1c2c(c3ccc([N+](=O)[O-])cc3c1=O)C(=O)c1cc(OC)cnc1-2", "growth": "-37% (active)"}, {"smiles": "C=C1C(=O)O[C@H]2[C@H]1CC/C(Cn1cc(-c3ccc(OC)cc3)nn1)=C\\CC[C@@]1(C)O[C@@H]21", "growth": "-51% (active)"}, {"smiles": "CCCCC[C@H]1C/C=C2/C(=O)C=C[C@@H]2C/C=C\\CCCC(=O)O[C@@H](CCCCC)C/C=C2/C(=O)C=C[C@@H]2C/C=C\\CCCC(=O)O1", "growth": "-20.7% (active)"}, {"smiles": "COc1cc2c(cc1-c1c(C)noc1C)ncc1nc(C3CCCCC3)n([C@@H](C)COC(F)F)c12", "growth": "39.1% (inactive)"}, {"smiles": "COC(=O)[C@@H]1[C@H]2C[C@H]3c4[nH]c5cc(OC)ccc5c4CCN3C[C@@H]2C[C@H](OC(=O)/C=C/c2ccnc(OC)c2)[C@H]1OC", "growth": "88.4% (inactive)"}, {"smiles": "C[C@H]1OC(=O)/C=C/[C@@H](O)[C@@H](O)CCCCCCCC[C@@H]1O", "growth": "89.6% (inactive)"}, {"smiles": "CCCCCCCC(=O)SCC/C=C/[C@@H]1CC(=O)NCc2cccc(n2)CN(Cc2ccc3ccccc3c2)CC(=O)N[C@@H](C(C)C)C(=O)O1", "growth": "22.7% (inactive)"}, {"smiles": "Brc1cnc2[nH]cc(-c3nnc(-c4ccccc4)o3)c2c1", "growth": "84.7% (inactive)"}, {"smiles": "c1ccc(CN2C(c3ccccc3)=Nc3ccccc3C2c2c[nH]c3ccccc23)cc1", "note": "(stereo not given)", "growth": "44.4% (inactive)"}, {"smiles": "CCC(CC)C(=O)OC(C)COc1ccc(C(C)(C)C)cc1", "note": "(stereo not given)", "growth": "86.2% (inactive)"}, {"smiles": "CC(C)(C)c1cc(-n2c(-c3ccc(Cl)cc3)nc3cc(C(=O)Nc4ccc(Cl)cc4)ccc32)n[nH]1", "growth": "61.6% (inactive)"}, {"smiles": "Fc1ccc(Nc2nc(Nc3ccc(-c4nc5ccccc5[nH]4)cc3)nc(N3CCCC3)n2)cc1", "growth": "81.7% (inactive)"}, {"smiles": "C=C(C)[C@@H]1CC[C@]2(/C=N/Nc3ccncc3)CC[C@]3(C)[C@H](CC[C@@H]4[C@@]5(C)CCCNC(C)(C)[C@@H]5CC[C@]43C)[C@@H]12", "growth": "95.2% (inactive)"}, {"smiles": "COc1ccc(-c2cc(-c3cccs3)n(N=O)c(=O)c2C#N)cc1", "growth": "97.4% (inactive)"}, {"smiles": "NNC(=O)c1nc2ccccc2[nH]1", "growth": "97.1% (inactive)"}, {"smiles": "NC1=NN=C2N(N)C(=O)c3cnn(-c4ccccc4)c3N2c2nc(-c3ccccc3)cc(-c3ccccc3)c21", "growth": "102% (inactive)"}, {"smiles": "COc1ccc(/C=C(\\C#N)c2cc3ccccc3n2C(C)=O)cc1", "growth": "103% (inactive)"}]}]}
